The source made the active and inactive calls. The calls were made as follows: active = hit-call score of the fitted dose curve at least 0.9, where 1 is the maximum; inconclusive = response in the unintended direction; inactive = score below 0.9.
Assay: LTEA_HepaRG_LDH_cytotoxicity: Cytotoxicity Assessment in the Life Technologies and Expression Analysis (LTEA) Assay (AID 2283563)
Procedure: LTEA_HepaRG is a cell based, multiplexed-readout assay that uses HepaRG, a human liver cell line, with measurements taken at 48 hours after chemical dosing on a 96-well plate.LTEA_HepaRG_LDH_cytotoxicity is one of 102 assay component(s) measured in the LTEA HepaRG cell culture assay. It is a marker of cell viability / cytotoxicity.Data from the assay component LTEA_HepaRG_LDH_cytotoxicity was analyzed into 1 endpoint. This assay endpoint, LTEA_HepaRG_LDH_cytotoxicity, was analyzed in the positive fitting direction relative to DMSO as the negative control and baseline of activity. Using a type of inducible reporter, measures of mRNA induction for loss-of-signal activity can be used to understand cell death. To generalize the intended target to other relatable targets, this assay endpoint is annotated to the cell cycle intended target family, where the subfamily is proliferation.
A total of 1060 chemcials from the ToxCast library were tested in eight-point concentration-response experiments. Cell culture and cytotoxicity assays were conducted at Thermo Fisher Scientific's Custom Services facility (Madison, WI). A single lot of human HepaRG cells (Thermo Fisher Scientific, Frederick, MD) was used for the cell culture experiments. 96-well format collagen type I coated plates of human HepaRG cells were prepared using established methods. Briefly, cryopreserved HepaRG cells were thawed, plated at a density of approximately 100,000 cells/well in HepaRG Thaw, Plate, and General Purpose media (HPRG770, Thermo Fisher Scientific), and incubated for 48 hours. 0.5% DMSO was selected as vehicle control to balance the requisite need of DMSO in HepaRG cultures to maintain differentiation (for example, baseline metabolism, proportions of hepatocytes vs. cholangiocytes), while enabling further hepatic receptor pathway activation (for example, PXR and CAR) in response to chemical exposure. 48 hours after plating, the culture medium was replaced with HepaRG Serum-Free Incudtion Media. Cells were exposed to each test chemical in duplicate and maintained in CO2 incubators for another 48 hours. Chemical plates were thawed to room temperature and 200x concentrations of treatment groups were prepared. 8-point conentration-reponse curves were made with the highest exposure at 100 uM, followed by half-log dilutions, all in 0.5% DMSO. Each test plate contained variouse controls, induction positive controls (1mM phenobarbital), cytotoxicity positive controls ([…] aflatoxin B1), vehicle controls (0.5% DMSO), and total lysis controls (0.5% DMSO). Cell morphology images were taken using an Essen IncuCyte FLR automated microscope, with six 96-well plates imaged in about 24 minutes. Images were captured and exported and JPEG files. Spent culture media was transfered to black-well plates for the LDH assay, and remaining media was sorted at -80 C for later use. Cells were treated with RLT buffer and frozen until shipped for gene expression analysis. Total RNA was isolated from the cell suspension in 75 uL of Buffer RLT (Qiagen, Germantown, MD 20874) by Quintiles/Expression Analysis (Durham, NC) using a custom isolation procedure. Total RNA from each plate well was transferred to a preamplification plate. Fluidigm's 96.96 Dynamic ArrayTM (Fluidigm, Amsterdam, the Netherlands) technology was used for gene expression analyses by quantitative reverse transcription polymerase chain reaction (qRT-PCR, performed by Quintiles/Expression Analysis, Durham, NC)89. Standard TaqManTM Assays (Applied Biosystems/ThermoFisher Scientific, Foster City, CA) were used to assess the expression of 93 genes selected based on their selectivity and sensitivity to important hepatic receptors known to be modulated by environmental chemicals; importance in human hepatocyte functionality; and hepatotoxicity. […]

Compound | outcome | AC50
OCC(O)CO | inactive | 
O=C1O[C@H]([C@H](O)CO)C(O)=C1O | inactive | 
OCC(CO)n1cnc(-c2ccc(F)cc2)c1-c1ccnc(Oc2ccccc2)n1 | inactive | 
NCCOCCOCCN | inactive | 
Nc1nc(=S)c2[nH]cnc2[nH]1 |  | 32.9 µM (active)
Cc1c(C)c2c(c(C)c1O)CCC(C)(COc1ccc(CC3SC(=O)NC3=O)cc1)O2 (stereo not given) |  | 76.3 µM (active)
CCCC(=O)O | inactive | 
O=C(O)c1[nH]n(-c2ccc(S(=O)(=O)O)cc2)c(=O)c1N=Nc1ccc(S(=O)(=O)O)cc1 | inactive | 
O=[Si]=O | inactive | 
O=C1OC(c2ccc(O)cc2)(c2ccc(O)cc2)c2ccccc21 | inactive | 
CCCCCCCCCCCCCCOS(=O)(=O)O | inactive | 
Cc1ccc(C(C)(C)C)c(O)c1 | inactive | 
CC(=O)S[C@H](C(=O)N[C@H]1Cc2ccccc2[C@H]2CCC[C@@H](C(=O)O)N2C1=O)C(C)C | inactive | 
CCN(CC)CCOc1ccc(C(=C(Cl)c2ccccc2)c2ccccc2)cc1 |  | 62.5 µM (active)
O=Cc1ccccc1C=O | inactive | 
Oc1ccccc1O | inactive | 
CSc1ccc(Oc2ccc(S(N)(=O)=O)cc2CN(C)C)cc1C |  | 81.4 µM (active)
CCCCCCCCCCCCCCCCO | inactive | 
C/C=C/C=C/C(=O)O | inactive | 
Oc1ccc(O)cc1 | inactive | 

Compound | outcome | AC50
CC(C)(O)c1ccc(CNC(=O)c2cccnc2Oc2ccc(F)cc2)cc1 | inactive | 
O=NO | inactive | 
CO[C@@H]1COCC[C@@H]1N[C@@H]1CC[C@@](C(=O)N2CCc3ncc(C(F)(F)F)cc3C2)(C(C)C)C1 | inactive | 
c1ccc2occc2c1 | inactive | 
Nc1nc(Cl)nc2c1ncn2[C@H]1C[C@H](O)[C@@H](CO)O1 |  | 8.62 µM (active)
CCCCCCCCCC[N+](C)(C)[O-] | inactive | 
Cc1cc(SC2=C(O)C[C@@](CCc3ccc(N)cc3)(C(C)C)OC2=O)c(C(C)(C)C)cc1CO | inactive | 
CS(=O)(=O)c1ccc([C@@H](C[C@H]2CCC(=O)C2)C(=O)Nc2cnccn2)cc1Cl | inactive | 
CC(=O)CC(c1ccccc1)c1c(O)c2ccccc2oc1=O (stereo not given) | inactive | 
CC(C)COC(=O)CCCCC(=O)OCC(C)C | inactive | 
CCCCC(CC)CO (stereo not given) | inactive | 
CC(C)(C)c1ccccc1 | inactive | 
CN(C)CCCN(C)CCCN(C)C | inactive | 
CC(=O)O[C@]1(C(C)=O)CC[C@H]2[C@@H]3C=C(Cl)C4=CC(=O)[C@@H]5C[C@@H]5[C@]4(C)[C@H]3CC[C@@]21C |  | 53.7 µM (active)
CCCCc1nc2cccnc2n1Cc1ccc(-c2ccccc2-c2nnn[nH]2)cc1 | inactive | 
O=C(O)c1cccnc1 | inactive | 
CC(C)c1cccc(C(C)C)c1 | inactive | 
CC(=O)[C@@]1(O)CC[C@H]2[C@@H]3CCC4=CC(=O)CC[C@]4(C)[C@H]3CC[C@@]21C | inactive | 
O=C1CCCCC1 | inactive | 
CCCCCCC(CCCCCCCCCCC(=O)OCC(COC(C)=O)OC(C)=O)OC(C)=O (stereo not given) | inactive | 

Reference: PubChem BioAssay (EPA / NIEHS)
